# In paper PMC4336329 (PLoS ONE, 2015):
# The whole screen tested about 310,000 compounds, of which about 14,000 (4.5%) showed an effect of 50% or more. The effect is printed as a negative number. The sample holds strong results, similar compounds and a random draw of the others, so the mix is not that of the screen.
# Biological target: human ether-à-go-go-related gene (hERG) potassium channel (human, UniProt Q12809)
# Experiment: primary screen, population patch clamp on CHO cells stably expressing hERG; higher = less effect of the substance
# 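Also: peak tail current of the secondary pulse compared with the same well before compound.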
# Sequence of human ether-à-go-go-related gene (hERG) potassium channel (Q12809 whole entry, looked up): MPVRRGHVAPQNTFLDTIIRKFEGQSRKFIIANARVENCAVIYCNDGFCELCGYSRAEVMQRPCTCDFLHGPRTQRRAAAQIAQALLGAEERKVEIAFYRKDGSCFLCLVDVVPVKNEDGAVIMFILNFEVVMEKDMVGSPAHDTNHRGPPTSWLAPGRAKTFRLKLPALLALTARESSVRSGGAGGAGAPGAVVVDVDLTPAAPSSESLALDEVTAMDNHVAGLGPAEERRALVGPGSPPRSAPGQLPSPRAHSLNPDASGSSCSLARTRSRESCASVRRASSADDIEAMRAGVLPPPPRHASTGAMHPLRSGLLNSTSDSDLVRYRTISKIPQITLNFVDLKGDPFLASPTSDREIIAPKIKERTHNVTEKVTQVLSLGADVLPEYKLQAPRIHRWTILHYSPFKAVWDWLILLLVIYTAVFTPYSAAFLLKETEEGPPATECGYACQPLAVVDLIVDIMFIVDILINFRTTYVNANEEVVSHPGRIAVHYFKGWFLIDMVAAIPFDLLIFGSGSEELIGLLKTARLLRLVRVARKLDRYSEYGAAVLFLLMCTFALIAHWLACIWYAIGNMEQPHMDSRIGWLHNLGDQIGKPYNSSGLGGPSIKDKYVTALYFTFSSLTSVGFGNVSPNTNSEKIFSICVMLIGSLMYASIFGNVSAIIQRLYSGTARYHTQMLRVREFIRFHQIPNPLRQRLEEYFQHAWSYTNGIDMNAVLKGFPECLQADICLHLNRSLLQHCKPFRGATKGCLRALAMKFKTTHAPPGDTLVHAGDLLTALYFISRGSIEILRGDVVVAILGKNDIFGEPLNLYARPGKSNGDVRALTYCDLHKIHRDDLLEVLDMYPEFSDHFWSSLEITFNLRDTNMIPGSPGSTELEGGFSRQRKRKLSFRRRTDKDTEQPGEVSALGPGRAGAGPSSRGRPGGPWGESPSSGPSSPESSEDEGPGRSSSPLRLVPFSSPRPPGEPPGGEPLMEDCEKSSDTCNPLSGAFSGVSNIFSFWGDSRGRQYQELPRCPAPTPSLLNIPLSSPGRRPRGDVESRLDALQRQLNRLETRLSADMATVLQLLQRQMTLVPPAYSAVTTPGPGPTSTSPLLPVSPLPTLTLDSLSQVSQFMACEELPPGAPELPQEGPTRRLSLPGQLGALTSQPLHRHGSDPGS
row,SMILES,"hERG current change (%, negative = inhibition) at 10uM [%]"
1,COc1ccc(OC)c(NC(=O)Cn2c(CCC(=O)O)ccc2-c2ccc(C)cc2)c1,-7.22
2,COc1ccc(-n2cc(CNCCc3cnc[nH]3)c(-c3cccc(F)c3)n2)cc1,-28.9
3,COc1ccc(C(=O)N(C)Cc2cnn(Cc3ccccc3)c2)cc1S(=O)(=O)N1CCOCC1,-27
4,CCSc1ccc2nnc(-c3ccc(F)cc3)n2n1,-55.6
5,NC(=O)C1CCCN(CC(=O)Nc2ccccc2C(=O)NC2CC2)C1 (stereo not shown),-10.7
6,COc1cc(C(=O)N(C)CCOc2ccccc2)ccc1OCC(=O)Nc1cccc(C(F)(F)F)c1,-14.2
7,Cc1ccc(C(=O)NC2CCN(C(=O)Nc3ccc(F)cc3)CC2)cc1,1.24
8,O=C(C1CCCO1)N1CCN(C(c2ccccc2)c2ccccc2)CC1 (stereo not shown),0.514
9,OC(CNCC1(N2CCCCC2)CCCCC1)COc1ccc(Cl)cc1Cl (stereo not shown),-73.7
10,CC(=O)NCCC(=O)N1CCCC(N(C)CCc2ccccc2)C1 (stereo not shown),-26.7
11,COc1ccccc1CN1CCN(Cc2cc(OC)c(OC)cc2OC)CC1.O=C(O)C(=O)O,-11.2
12,O=C(NC1CCN(Cc2ccccc2)CC1)C1CCCN(c2nnc(-n3cccc3)s2)C1 (stereo not shown),-69.8
13,CCC(=O)N1CCN(CCN=CC2=C(O)CC(c3ccc(OC)cc3)CC2=O)CC1 (stereo not shown),5.11
14,Cc1oc2ccc(O)c(CN3CCOCC3)c2c1C(=O)c1ccc(Cl)cc1,-41
15,C=CCN(CC=C)S(=O)(=O)c1ccc(NC(=S)NC(=O)/C=C/c2ccc(C)cc2)cc1,6.12
16,O=C(c1ccc(N2CCOCC2)c([N+](=O)[O-])c1)N1CCN(S(=O)(=O)c2cccs2)CC1,-47.3
17,O=C(Oc1c(Cl)cc(Cl)c2ccccc12)N1CCCC1,-25.9
18,Cc1cc(Br)cc(C)c1OCCCCN(C)C.O=C(O)C(=O)O,-54.4
19,Cc1ccc(N2C(=O)CC(Sc3cccs3)C2=O)cc1 (stereo not shown),12
20,CCOC(=O)c1c(N)nn(C(=O)c2ccccc2F)c1-c1ccc(OC)cc1,3.53
21,Cc1cc(Cl)c2oc(C(=O)N3CCC(O)(c4ccccc4)CC3)c(C)c2c1,8.87

row,SMILES,"hERG current change (%, negative = inhibition) at 10uM [%]"
1,CC1(OC(=O)CCc2ccccc2)C(=O)C=C2C=C(c3ccc(C#N)cc3)N(CCN3CCOCC3)C=C2C1=O (stereo not shown),-49.9
2,COc1cccc(CC2(CO)CCN(Cc3cn(C)nc3C)CC2)c1,18.3
3,CCCn1cnc2cc(NCc3cccc(OC)c3)ccc21,-67.2
4,O=C(c1ccccc1)N1CCN(CCc2ccccn2)CC1,8.41
5,COc1cccc(C(=O)NCC(c2ccco2)N2CCc3ccccc3C2)c1 (stereo not shown),-17
6,CCOC(=O)C1=NN(C(=O)c2ccc(OC)cc2)C(O)(c2ccc(Cl)cc2)C1 (stereo not shown),-75.5
7,CCc1ccc(N2CCN(CCNC(=O)Nc3ccc(OC)cc3)CC2)cc1,-29.9
8,O=C(CN(Cc1ccc(Br)cc1)S(=O)(=O)c1ccccc1)NCc1cccnc1,-17.2
9,CCn1ncc(CN2CCCC(C(=O)Nc3cccc(-c4cc5ccccc5[nH]4)c3)C2)c1C (stereo not shown),-56.7
10,COc1cccc(C(=O)NCc2cccnc2)c1,1.54
11,COC(CNC(=O)C1CCC(CNS(=O)(=O)c2c(C)cc(C)cc2C)CC1)OC (stereo not shown),-26
12,O=C(COC(=O)C1CCN(S(=O)(=O)c2cc([N+](=O)[O-])ccc2Cl)CC1)Nc1ncc(Cl)cc1Cl,-57.6
13,CCCOC(=O)c1ccc(NC(=O)COC)cc1,1.07
14,CCOC(=O)c1c(S(=O)(=O)NCC(C)c2ccccc2)c(C)n(C)c1C (stereo not shown),-17.8
15,CC(C)NS(=O)(=O)c1ccc(NCCCn2ccnc2)c([N+](=O)[O-])c1,-1.68
16,O=C(COC(=O)C1(c2ccccc2F)CCCC1)NCc1ccc2c(c1)OCO2,-6.33
17,COc1ccc(N2CCN(C(=O)CCc3nnc4ccc(N5CCC(C)CC5)nn34)CC2)cc1,-66.1
18,CCOC(=O)C1CCCN(C(=O)c2cc3ccc(OC)cc3[nH]2)C1 (stereo not shown),6.4
19,O=C(COc1ccc(Br)cc1Br)NC(=O)NC1CCCC1,22.3
20,COc1ccc(Nc2nc(N)nc(CSC(=S)N3CCCCC3)n2)cc1,0.179
21,COc1ccc(NS(=O)(=O)c2cccc(C(=O)NNC(=O)CNC(=O)c3ccc(C)cc3)c2)cc1,-2.64

row,SMILES,"hERG current change (%, negative = inhibition) at 10uM [%]"
1,Cc1ccc(S(=O)(=O)N2CCN(C(=O)c3ccc(-n4cncn4)c([N+](=O)[O-])c3)CC2)cc1,-52.5
2,Cc1nn(-c2ccccc2)c2c1C(c1ccc(Cl)cc1)N(c1ccccc1)C(=O)N2 (stereo not shown),-64.6
3,Cc1ccc(-c2cccc(C(=O)NCc3ccccc3)n2)c2ccccc12,17.8
4,Cc1ccc(C)c(N2CCN(C(=O)Cc3c(C(=O)O)[nH]c4ccc(Cl)cc34)CC2)c1,10.1
5,Cc1cn2c(N)c(/C=C3\C=Nc4ccccc43)c(=O)nc2s1,2.43
6,CCSc1nn2c(=O)c3ccccc3nc2s1,-13.2
7,CN(C)CCCNC(=O)c1cc(C(=O)c2cccc(Cl)c2Cl)c[nH]1,-51
8,Cn1c(Sc2ccc([N+](=O)[O-])cc2C(F)(F)F)nnc1-c1ccccc1,-55
9,OC(COc1cccc(OCC(O)CN2CCCC2)c1)CN1CCCC1 (stereo not shown),-2.86
10,CCOc1cc(CNCCO)c(Cl)cc1OCC(=O)NCCc1ccccc1,-6.82
11,Cc1[nH]c2ccc(OC(F)(F)F)cc2c1CCNCc1cccc([N+](=O)[O-])c1,-25.4
12,CCOc1ccc(C(=O)Nc2ccc(N3CCN(C)CC3)cc2)cc1,-50.2
13,Cc1ccc(S(=O)(=O)N(C)C)cc1-n1c(SCC(=O)Nc2ccc(F)cc2Cl)nc2ccccc2c1=O,0.00438
14,O=C1C2CSCN2C(=O)CN1CCCN1CCN(C(c2ccccc2)c2ccccc2)CC1 (stereo not shown),-53.6
15,CCN(CC)CCCNC(=O)CN1N=C(c2ccc(OC)cc2)CCC1=O,14.5
16,CN(C)CCCN(C(=O)c1cccc(N2C(=O)CCC2=O)c1)c1nc2cc3c(cc2s1)OCO3.Cl,-24
17,COc1ccc(Cl)cc1NC(=S)NNC(=O)c1cccnc1,36.9
18,COc1ccc(CC2(CO)CCN(Cc3ccc(OC(F)(F)F)cc3)CC2)cc1,-75.1
19,CCc1ccccc1NC(=O)c1ccc(NS(C)(=O)=O)cc1,-42.1
20,CNC(=O)NC(=O)COC(=O)CCc1nc(=O)c2ccccc2n1C,-19.2
21,O=C(NCC1CCCO1)c1ccc2c(=O)n(CC3CCCO3)c(SCC(=O)N3CCCC3)nc2c1 (stereo not shown),3.95

row,SMILES,"hERG current change (%, negative = inhibition) at 10uM [%]"
1,COCCCNC(=O)c1ccc2c(c1)OCO2,-9.98
2,C/C(CC(=O)Nc1ccccc1[N+](=O)[O-])=N\NC(=O)COc1ccccc1C,-5.65
3,CC(c1ccon1)N(C)C(=O)CCc1nnc(Cc2ccc(-c3ccccc3)cc2)o1 (stereo not shown),-21.7
4,CCn1nnnc1SCC(=O)N1CCN(c2ccccc2)CC1,-10.4
5,COc1ccc(S(=O)(=O)N2CCC(C(=O)NCCC(=O)NCc3cccc(OC)c3)CC2)cc1,-4.05
6,CSc1ccccc1NC(=O)CN1CCCCC1,8.96
7,CS(=O)(=O)Nc1ccc(C2=NN(C(=O)c3ccco3)C(c3ccccc3F)C2)cc1 (stereo not shown),-78.2
8,CSc1cccc(NC(=S)N2CCC(N(C)C3CCCC3)CC2)c1,-29.2
9,Cc1ccc(C2(C)NC(=O)N(CC(=O)N(Cc3ccccc3)C(C)(C)C)C2=O)cc1 (stereo not shown),-1.1
10,COc1ccc2sc(N(CCN(C)C)C(=O)/C=C/c3cccs3)nc2c1.Cl,-33.2
11,CCc1cccc(C)c1NC(=O)C1CCCN1C(=O)NCc1ccccc1 (stereo not shown),18.4
12,CC(=O)Nc1ccc(C(=O)OC2CCOC2=O)cc1 (stereo not shown),12.5
13,C[C@H](NC(=O)c1ccco1)C(=O)NC1CCCCCC1,-0.515
14,COc1ccc(/C=C/C(=O)NC(=S)NNC(=O)Cc2cccs2)cc1OC,17.9
15,CCOC(=O)CC1C(=O)NCCN1C(=O)c1c(F)cccc1F (stereo not shown),16.1
16,Cc1ccc2cc(CCNC(=O)c3ccc4c(c3)OCO4)c(=O)[nH]c2c1C,4.17
17,COc1ccc(S(=O)(=O)N2CCc3ccccc32)cc1C(=O)O,-6.25
18,O=C(Nc1cc(C(F)(F)F)cc(C(F)(F)F)c1)c1ccc(Cn2cc(C(F)(F)F)ccc2=O)cc1,22
19,C/C(CC1CC(COCCC(C)C)OC1=O)=N\NC(N)=S (stereo not shown),4.37
